Test results: ChEMBL document CHEMBL3433997, “St. Jude Leishmania screening dataset” (2016)

Legend:
Assay type in all cases: functional
[1] = biological target: Solute carrier family 2, facilitated glucose transporter member 1 (Homo sapiens) (UniProt P11166); assay: ST_JUDE_LEISH: Cytotoxicity at 2uM final concentration against transgenic Leishmania Mexicana promastigotes LmGLUT1 that are glucose transport deficient and complemented with the human glucose transporter GLUT1. Activity is measured by DNA content using SYBR green in vitro
[2] = biological target: Hexose transporter 1 (Plasmodium falciparum) (UniProt O97467); assay: ST_JUDE_LEISH: Cytotoxicity at 2uM final concentration against transgenic Leishmania Mexicana promastigotes LmPfHT that are glucose transport deficient and complemented with the Plasmodium falciparum hexose transporter. Activity is measured by DNA content using SYBR green in vitro
[3] = biological target: Glucose transporter (Leishmania mexicana) (UniProt O61059); assay: ST_JUDE_LEISH: Cytotoxicity at 2uM final concentration against transgenic Leishmania Mexicana promastigotes LmGT2 that are glucose transport deficient and complemented with the L. Mexicana glucose transporter 2. Activity is measured by DNA content using SYBR green in vitro

Chain of Solute carrier family 2, facilitated glucose transporter member 1 (Homo sapiens) (P11166 whole entry): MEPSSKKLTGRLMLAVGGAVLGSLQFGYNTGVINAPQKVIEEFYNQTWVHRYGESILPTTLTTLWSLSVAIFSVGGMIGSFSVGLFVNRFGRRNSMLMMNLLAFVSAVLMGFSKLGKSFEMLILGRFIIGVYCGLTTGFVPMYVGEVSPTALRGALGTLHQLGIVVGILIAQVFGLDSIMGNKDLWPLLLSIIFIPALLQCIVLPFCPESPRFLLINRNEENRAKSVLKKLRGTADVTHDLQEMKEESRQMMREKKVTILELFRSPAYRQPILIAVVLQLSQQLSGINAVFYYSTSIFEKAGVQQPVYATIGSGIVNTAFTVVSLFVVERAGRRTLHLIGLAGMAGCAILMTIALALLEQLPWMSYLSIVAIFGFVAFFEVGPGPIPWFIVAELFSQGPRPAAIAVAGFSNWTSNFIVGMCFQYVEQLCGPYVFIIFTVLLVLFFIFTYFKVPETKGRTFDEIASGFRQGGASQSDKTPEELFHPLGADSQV

| Structure (SMILES) | inhibition [1] [%] | inhibition [2] [%] | inhibition [3] [%] |
| --- | --- | --- | --- |
| O=C(NCC(=O)N1CCC[C@H]1C(=O)O)[C@@H](Cc1ccccc1)NC(=O)[C@@H]1CCCN1C(=O)CCCc1ccc(O)cc1 | -2.68 |  |  |
| CCCCCCC(C)c1cc(OCCN(CC)CC)c2c(c1)OC(C)(C)C=C2c1ccncc1 (stereo unspecified) | -0.93 | 0.33 | -1.02 |
| COc1cc(C)nc2ccc(NC(=O)COCC(=O)Nc3ccc4nc(C)cc(OC)c4c3)cc12 | 4.3 | 3.83 | 3.64 |
| Fc1ccccc1CNc1ncc(-c2ccsc2)c(-c2nccs2)n1 | -0.99 | 0.2 | -3 |
| Clc1cc2c(Nc3ccc(Oc4ccccc4)cc3)ccnc2cc1-c1ccc(CNCCN2CCOCC2)o1 | -1.44 | -0.57 | -0.03 |
| c1ccc(-c2ccc3c(Nc4ccc5[nH]ncc5c4)ccnc3c2)nc1 | 4.92 | 4.75 | 5.04 |
| CCCCCC(C)(C)NC[C@@H](O)[C@H](Cc1ccccc1)NC(=O)c1cc(NCC)cc(N2CCCC2=O)c1 | -0.4 | 0.68 | -1.82 |
| Cc1nc(C)c(-c2ccc(Sc3ccc(Cl)cc3)cc2)c(O)c1Br | -2.06 | -1.57 | -1.9 |
| O=C(/C=C/c1ccc(Cl)c(Cl)c1)NCCCCCN1CCC(NC(=O)Nc2cccc(C(F)(F)F)c2)CC1 | -1.91 | -0.93 |  |
| CCOc1cc(N)c2nc3ccc([N+](=O)[O-])cc3cc2c1 | 16.1 | 20.1 | 6.39 |
| O=C(Nc1cccc(CN2CCCN(Cc3cccc(O)c3)CC2)c1)c1cc2ccccc2s1 | -0.14 | -0.1 |  |
| CC1=C(C(=O)Nc2cc3cn[nH]c3cc2F)C(c2cccc(O)c2F)CC(=O)N1 (stereo unspecified) | -2.25 | -3.23 | 0.72 |
| COc1ccc2nccc([C@@H](O)CN3CCC(NC(=O)/C=C/c4ccc5[nH]c(=O)ccc5c4)CC3)c2c1 | 2.93 | 1.78 | 2.05 |
| Cc1ccc(NC(=O)N2CCCN(CCCCCNC(=O)/C=C/c3ccc(Cl)c(Cl)c3)CC2)cc1C | -0.69 | -1.17 |  |
| Cc1ccc(NC(=O)N2CCCN(CCCCCNC(=O)/C=C/c3ccc(Cl)c(Cl)c3)CC2)cc1 | -1.97 | -0.68 |  |
| NC(=O)c1cccc(C(=O)Nc2ccc(-c3cccc(-c4nc5cc(C(F)(F)F)ccc5[nH]4)c3)cc2)c1 | 0.39 | -0.82 | -2.19 |

| Structure (SMILES) | inhibition [1] [%] | inhibition [2] [%] | inhibition [3] [%] |
| --- | --- | --- | --- |
| O=[N+]([O-])c1ccc(C2=NN(S(=O)(=O)c3c(Cl)cc(Cl)cc3Cl)CCCC2)cc1 | 0.34 | 0.56 | -0.34 |
| O=[N+]([O-])c1ccc(-n2nc(-c3cccnc3)n(Cc3ccco3)c2=S)c(Cl)c1 | 1.31 | -1.09 |  |
| O=C(Nc1ccc(Cl)c(C(F)(F)F)c1)Nc1ccc(Cl)c(C(F)(F)F)c1 | 0.91 | 1.04 | 2.07 |
| Cc1ccc(C2CCN(CCCCNC(=O)c3ccc(-c4ccc(C(F)(F)F)cc4)cc3)CC2)c(O)c1 | -0.37 | -0.08 | -0.78 |
| CCCC(C)NC(=O)/C=C/c1ccccc1-c1cccc(OC)c1 (stereo unspecified) | -0.91 | -0.01 |  |
| CC(CN(C)C)C(=O)Nc1cccc(-c2ccc(-c3nc4ccccc4[nH]3)cc2)c1 (stereo unspecified) | 12.2 | 9.79 | 7.36 |
| CCc1cn2c3c(cc(C(=O)N[C@@H](Cc4cccc(F)c4)[C@H](O)CNC4CCCCC4)cc13)N(C)S(=O)(=O)CC2 | -0.36 | -1.06 | -0.81 |
| COc1ccccc1N1CCN(C(C(=O)NCc2ccc3c(c2)OCO3)c2ccc(C)cc2)CC1 (stereo unspecified) | -0.94 | -0.2 |  |
| CCCC(CNCc1cccc(OCC)c1)CNc1cc(=O)c2ccccc2[nH]1 (stereo unspecified) | -0.5 | -0.45 |  |
| CN1CCCC1CNS(=O)(=O)c1ccc(C(=O)NCC2CC2)cc1 (stereo unspecified) | 1.51 | 2.45 | 1.36 |
| CCN(CC)CCOc1ccc(C(O)(C#CC(O)(c2ccc(OCCN(CC)CC)cc2)c2ccc([N+](=O)[O-])cc2)c2ccc([N+](=O)[O-])cc2)cc1 (stereo unspecified) | 61 | 32.7 | 4.31 |
| COc1ccc(Cn2c(Nc3cccc(C(F)(F)F)c3)nc3cc(C(=O)NC4CC4)cnc32)cc1Cl | -1.9 | -0.56 | -3.22 |
| CC(C)C[C@H](NC(=O)c1ccc(F)cc1)C(=O)N[C@H](/C=N/NC(=O)c1ccccc1)CCc1ccccc1 | 4.79 | 6.16 | 3.91 |
| O=C(Nc1ccc(C(=O)N2CCN(CCN3CCN(c4cccc(C(F)(F)F)c4)CC3)CC2)cc1)c1cc(Cl)cc(Cl)c1 | 3.84 | 0.79 | 2.52 |
| COC(=O)c1ccc(OCC(O)CO)cc1O (stereo unspecified) | 0.55 | 2.14 | -0.04 |
| CCc1c(C)nc2nc(Cc3cccc(F)c3)nn2c1N1CCN(c2ccccn2)CC1 | 14.9 | 12 | 9.56 |
